Our source for the Potency values is PubChem BioAssay (NCATS).

Records with an inconclusive call do not appear. Active and inactive are the calls of the source. The call rests on the fitted dose curve; in most records, active means well fitted inhibition curve with a large enough effect; inconclusive means small, poorly fitted or top-dose-only effect; inactive means flat fitted curve, though single readings scatter.

Test in all cases: qHTS profiling for inhibitors of Plasmodium falciparum proliferation (AID 504749); further: nearly all actives have a fitted effect of over 60% in size
Conditions in all cases: P. falciparum in erythrocytes, SYBR Green DNA, 72 h; series mostly up to 28.7 µM
For orientation: qHTS replaces the single test concentration by a dilution series.

The test system of one experiment is ICS. An outline of the steps:
(§1)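 In a 72 h erythrocytic culture (37 C, humidified, 5% CO2) at 2.5% hematocrit and 0.3% starting parasitemia, compounds were tested; SYBR Green I in detergent lysis buffer stained parasite DNA overnight.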

Another experiment deals with JCK. An outline of the steps:
as §1

A further experiment deals with N140. An outline of the steps:
as §1

A further experiment has as its system P93_24. In short, it runs like this: as §1
A further experiment deals with P94_40. An outline of the steps:
as §1

In the next experiment the test system is PAD. In short, it runs like this:
as §1

The next experiment relates to PC15. An outline of the steps:
as §1

For the next experiment, the system named is PC26. In short, it runs like this:
as §1

The subject of the next experiment is PC49. An outline of the steps:
as §1

A further experiment deals with SC27B. An outline of the steps:
as §1
Potency means the concentration at half of the fitted maximal effect.

`CCCCCCCCCCCCCC[N+](C)(C)Cc1ccccc1`: the Potency was 2.51 µM (active) in the experiment with ICS; 11.2 µM (active) in the experiment on JCK; 8.91 µM (active) in the experiment with N140; 7.94 µM (active) in the experiment on P93_24; 6.31 µM (active) in the experiment on P94_40; 11.2 µM (active) in the experiment on PAD. For the same compound, the Potency with PC15 was 6.31 µM (active); in the experiment with PC26, 5.36 µM (active); in the experiment on PC49 it was 7.94 µM (active); in the experiment with SC27B it was 7.94 µM (active).
Take `CC(C)(C)NC[C@H](O)COc1cccc2c1CCCC2=O`: the Potency result with ICS, with JCK, in the experiment on N140, in the experiment with P93_24, in the experiment with P94_40 and with PAD was “inactive” throughout. Further, the Potency entry in the experiment on PC15, in the experiment with PC26, in the experiment with PC49 and in the experiment with SC27B was “inactive” each time.
In the case of `COc1ccc(CN(CCN(C)C)c2ncccn2)cc1`, the Potency entry in the experiment with ICS, in the experiment with JCK, in the experiment with N140, with P94_40, in the experiment on PAD and in the experiment on PC15 was “inactive” each time. Besides, the Potency result in the experiment with PC26, in the experiment with PC49 and with SC27B was “inactive” in each case. The Potency with P93_24 is 7.94 µM (active).
For the compound `NS(=O)(=O)Cc1noc2ccccc12`, the Potency result in the experiment with ICS, in the experiment with JCK, in the experiment with N140, in the experiment with P93_24, in the experiment with P94_40 and in the experiment on PAD was “inactive” in each case. Moreover, the Potency entry with PC15, in the experiment with PC26, in the experiment on PC49 and with SC27B was “inactive” each time.
`Nc1nc(N)c(-c2ccccc2)s1`: the Potency result in the experiment on ICS, in the experiment with JCK, with N140, in the experiment with P93_24, in the experiment on P94_40 and in the experiment on PAD was “inactive” each time. In addition, the Potency result in the experiment with PC15, in the experiment on PC26, in the experiment on PC49 and in the experiment on SC27B was “inactive” in each case.
`CCOc1ccccc1C(N)=O`: the Potency entry in the experiment with ICS, in the experiment on JCK, with N140, in the experiment with P93_24, in the experiment with P94_40 and in the experiment with PAD was “inactive” each time. The Potency entry in the experiment with PC15, in the experiment with PC26, in the experiment with PC49 and with SC27B was “inactive” in each case.
Consider `CC(=O)Nc1ccc(S(=O)(=O)Nc2ccc([N+](=O)[O-])cc2)cc1`, for which the Potency entry in the experiment on ICS, in the experiment on JCK, in the experiment on N140, in the experiment on P93_24, in the experiment on P94_40 and in the experiment on PAD was “inactive” in each case. The Potency entry in the experiment with PC15, with PC26, with PC49 and in the experiment on SC27B was “inactive” each time.
For the compound `c1ccc(CC2=NCCN2)cc1`, the Potency entry in the experiment with ICS, in the experiment with JCK, in the experiment on N140, in the experiment on P93_24, in the experiment on P94_40 and with PAD was “inactive” throughout. In addition, the Potency entry in the experiment on PC15, in the experiment with PC26, in the experiment on PC49 and in the experiment on SC27B was “inactive” each time.
Regarding `C[C@@H](O)[C@H]1C(=O)N2C(C(=O)O)=C(S[C@@H]3CN[C@H](CNS(N)(=O)=O)C3)[C@H](C)[C@H]12`, the Potency result in the experiment with ICS, in the experiment with JCK, in the experiment on N140, in the experiment with P93_24, in the experiment on P94_40 and with PAD was “inactive” in each case. For the same compound, the Potency entry with PC15, in the experiment on PC26, with PC49 and in the experiment with SC27B was “inactive” throughout.
In the case of `CC(C)Cn1cnc2c1c(=O)n(C)c(=O)n2C`, the Potency result in the experiment on ICS, in the experiment with JCK, in the experiment with N140, with P93_24, in the experiment on P94_40 and in the experiment on PAD was “inactive” throughout. Also, the Potency entry with PC15, with PC26, with PC49 and in the experiment on SC27B was “inactive” throughout.
As for `FC(F)(F)C(F)(F)C(F)(F)C(F)(F)C(F)(F)C(F)(F)C(F)(F)C(F)(F)Br`, the Potency entry in the experiment on ICS, in the experiment with JCK, in the experiment on N140, in the experiment on P93_24, in the experiment on P94_40 and in the experiment on PAD was “inactive” in each case. The Potency entry in the experiment on PC15, in the experiment with PC26, in the experiment with PC49 and in the experiment on SC27B was “inactive” throughout.
Turning to `Cc1c[nH]c2ccccc12`, the Potency entry in the experiment on ICS, in the experiment with JCK, in the experiment with N140, in the experiment with P93_24, with P94_40 and in the experiment on PAD was “inactive” throughout. In addition, the Potency result in the experiment with PC15, with PC26, in the experiment with PC49 and in the experiment with SC27B was “inactive” throughout.
For `CCN(CC)CCNc1ccc(CO)c2sc3ccccc3c(=O)c12`, the Potency in the experiment with ICS was 2 µM (active); with JCK, 11.2 µM (active); in the experiment with N140, 0.708 µM (active); in the experiment on P93_24 it was 0.891 µM (active); with P94_40, 1.58 µM (active); in the experiment with PAD it was 1 µM (active). Moreover, the Potency is 3.16 µM (active) with PC15, 7.57 µM (active) in the experiment on PC26 and 1.12 µM (active) in the experiment with SC27B.
As to `COc1cc(C)nc(-n2nc(C)cc2OC)n1`, the Potency result in the experiment on ICS, with JCK, in the experiment with N140, in the experiment with P93_24, with P94_40 and in the experiment with PAD was “inactive” each time. Further, the Potency result in the experiment on PC15, in the experiment with PC26, with PC49 and in the experiment on SC27B was “inactive” throughout.
On to `CCOC(=O)c1c(N)sc2c1CCN(Cc1ccccc1)C2`, for which the Potency is 5.01 µM (active) in the experiment on ICS; 11.2 µM (active) in the experiment on JCK; 12.6 µM (active) with N140; 5.01 µM (active) in the experiment with P93_24; 5.62 µM (active) in the experiment with P94_40; 5.36 µM (active) in the experiment on PC26. For the same compound, the values for the Potency in the experiment on PC49 and with SC27B were 5.01 µM (active) and 10 µM (active), respectively.
For the compound `CCOC(=O)Nc1ccc2c(c1)N(C(=O)CCN1CCOCC1)c1ccccc1S2`, the Potency entry with ICS, in the experiment on JCK, with N140, in the experiment on P93_24, in the experiment with P94_40 and in the experiment on PAD was “inactive” in each case. Moreover, the Potency result with PC15, in the experiment with PC26, with PC49 and in the experiment on SC27B was “inactive” in each case.
With `O=C(c1ccc(F)cc1)C1CCN(CCn2c(=S)[nH]c3ccccc3c2=O)CC1`, the Potency in the experiment with ICS is 5.01 µM (active); in the experiment with JCK it was 11.2 µM (active); in the experiment on N140, 5.01 µM (active); in the experiment with P93_24, 3.98 µM (active); in the experiment with P94_40, 3.16 µM (active); in the experiment with PAD it was 8.91 µM (active). For the same compound, the Potency is 8.49 µM (active) in the experiment on PC26, 11.2 µM (active) in the experiment with PC49 and 3.16 µM (active) in the experiment on SC27B.
For `C#C[C@]1(OC(C)=O)CC[C@H]2[C@@H]3CCC4=C/C(=N/O)CC[C@@H]4[C@H]3CC[C@@]21CC`, the Potency result in the experiment with ICS, with JCK, in the experiment with N140, in the experiment on P93_24, in the experiment on P94_40 and with PAD was “inactive” throughout. The Potency result in the experiment on PC15, in the experiment with PC49 and in the experiment with SC27B was “inactive” throughout.
Turning to `CC[C@H](c1ccc(O)cc1)[C@@H](CC)c1ccc(O)cc1`, the Potency entry in the experiment on ICS, in the experiment with JCK, in the experiment on N140, with P93_24, with P94_40 and in the experiment on PAD was “inactive” each time. Also, the Potency result with PC15, in the experiment with PC26, with PC49 and in the experiment with SC27B was “inactive” in each case.
As to `O[C@@H](c1cc(C(F)(F)F)nc2c(C(F)(F)F)cccc12)[C@H]1CCCCN1`, the Potency with ICS was 0.0089 µM (active); with JCK, 17.8 µM (active); in the experiment with N140, 0.01 µM (active); with P93_24, 0.0316 µM (active); with P94_40, 0.0126 µM (active); in the experiment on PAD it was 0.0112 µM (active). The results for the Potency in the experiment on PC26 and in the experiment on SC27B were 0.0478 µM (active) and 0.0251 µM (active), respectively.
For the compound `COc1cc(N)c(Cl)cc1C(=O)NC1CCN(Cc2ccccc2)CC1`, the Potency result in the experiment on ICS, in the experiment on JCK, in the experiment on N140, in the experiment with P93_24, in the experiment with P94_40 and in the experiment on PAD was “inactive” throughout. Further, the Potency result in the experiment on PC15, in the experiment on PC49 and in the experiment with SC27B was “inactive” in each case.
`COc1ccc(/C=N/NC(=O)c2ccncc2)cc1OC`: the Potency entry in the experiment on ICS, in the experiment with JCK, in the experiment with N140, in the experiment on P93_24, with P94_40 and in the experiment on PAD was “inactive” each time. In addition, the Potency entry with PC15, in the experiment on PC26, in the experiment with PC49 and in the experiment on SC27B was “inactive” each time.
On to `COc1cc(C(=O)NCc2ccc(OCCN(C)C)cc2)cc(OC)c1OC`, for which the Potency result with ICS, in the experiment on JCK, in the experiment on N140, in the experiment on P93_24, in the experiment on P94_40 and in the experiment with PAD was “inactive” each time. The Potency result in the experiment with PC15, in the experiment on PC26, with PC49 and in the experiment on SC27B was “inactive” each time.
`NC(=O)c1ccccc1O`: the Potency entry in the experiment on ICS, with JCK, in the experiment on N140, in the experiment with P93_24, in the experiment with P94_40 and in the experiment with PAD was “inactive” throughout. Further, the Potency result in the experiment with PC15, in the experiment on PC26, with PC49 and in the experiment with SC27B was “inactive” in each case.
For the compound `O=C(O)CCC(=O)Nc1ccc(S(=O)(=O)Nc2nccs2)cc1`, the Potency entry in the experiment on ICS, in the experiment with JCK, in the experiment on N140, with P93_24, in the experiment on P94_40 and in the experiment on PAD was “inactive” throughout. In addition, the Potency entry in the experiment with PC15, in the experiment on PC26, with PC49 and in the experiment on SC27B was “inactive” each time.
In the case of `CN(C)CCC[C@@]1(c2ccc(F)cc2)OCc2cc(C#N)ccc21`, the Potency result with ICS, with JCK, in the experiment with N140, in the experiment on P93_24, with P94_40 and in the experiment with PAD was “inactive” each time. Further, the Potency result in the experiment on PC15, with PC26, with PC49 and in the experiment on SC27B was “inactive” in each case.
For the compound `Cc1ccc2c(Br)cc(Br)c(O)c2n1`, the Potency with ICS was 11.2 µM (active); in the experiment on JCK it was 10 µM (active); in the experiment with N140, 10 µM (active); in the experiment with SC27B, 11.2 µM (active). Moreover, the Potency result in the experiment with PC15 was “inactive”.
